Source: PMC7862700, “An all-to-all approach to the identification of sequence-specific readers for epigenetic DNA modifications on cytosine”

Molecular target: T1, FEV (Homo sapiens, UniProt Q99581 1-238)
T1 sequence: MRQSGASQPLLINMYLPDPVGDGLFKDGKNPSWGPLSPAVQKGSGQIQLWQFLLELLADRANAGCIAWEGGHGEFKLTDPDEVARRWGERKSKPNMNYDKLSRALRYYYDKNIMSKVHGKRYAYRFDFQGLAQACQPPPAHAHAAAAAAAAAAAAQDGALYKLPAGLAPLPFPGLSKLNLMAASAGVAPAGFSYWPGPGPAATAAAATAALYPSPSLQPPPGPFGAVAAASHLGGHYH
Assay: DAPPL (digital affinity profiling via proximity ligation, sequencing); 10 mM Tris-HCl pH 7.5, 50 mM NaCl, 1 mM DTT, 4% glycerol, room temperature, 30 min; GST-TFs on glutathione beads, 16-mer random dsDNA library, 0.1% formaldehyde crosslink after washing; high values mean tight binding
Conditions: protein: recombinant; tags: N-terminal GST; dsDNA, one strand shown
Outline: (§1)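 A tag-only sample was pooled with DNA-barcoded human transcription factors that had been expressed in yeast as GST fusions and captured on glutathione beads. The pools were incubated for 30 min at room temperature with 200 nmole of a random double-stranded 16-mer DNA library in Tris/NaCl/DTT/glycerol buffer, then washed, crosslinked with 0.1% formaldehyde, proximity-ligated (BsaI/T4 ligase, 1 h, 37 °C), PCR-amplified and sequenced on an Illumina NextSeq500. Binding signal is each hexamer's read frequency for a factor divided by its frequency for the tag-only sample.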

Compared with GGTCTA, CACCAT is lower in binding signal: 1.06 fold enrichment (6-mer frequency, TF over GST control) for the first, 1.05 fold enrichment (6-mer frequency, TF over GST control) for the second.

First: TGACGC
Second: CGCACT
The binding signal of the first is lower: 1.13 fold enrichment (6-mer frequency, TF over GST control) for the first, 1.32 fold enrichment (6-mer frequency, TF over GST control) for the second.

Going from TTGGCC to CTATGT, the binding signal falls from 1.14 fold enrichment (6-mer frequency, TF over GST control) to 1.09 fold enrichment (6-mer frequency, TF over GST control).

First: GGAAGC
Second: ACCCAC
The binding signal of the first is higher: 1.74 fold enrichment (6-mer frequency, TF over GST control) for the first, 1.22 fold enrichment (6-mer frequency, TF over GST control) for the second.

First: GGCTTG
Second: TGAACC
The binding signal of the first is lower: 1.01 fold enrichment (6-mer frequency, TF over GST control) for the first, 1.12 fold enrichment (6-mer frequency, TF over GST control) for the second.

Compared with CCACAT, AAGTCA is lower in binding signal: 1.27 fold enrichment (6-mer frequency, TF over GST control) for the first, 1.17 fold enrichment (6-mer frequency, TF over GST control) for the second.

Compared with CGTTAT, CACCCG is higher in binding signal: 1.03 fold enrichment (6-mer frequency, TF over GST control) for the first, 1.16 fold enrichment (6-mer frequency, TF over GST control) for the second.

First: ACCCGG
Second: ACCGCT
The binding signal of the first is higher: 1.61 fold enrichment (6-mer frequency, TF over GST control) for the first, 1.17 fold enrichment (6-mer frequency, TF over GST control) for the second.

Going from TGCACG to TCATGG, the binding signal falls from 1.15 fold enrichment (6-mer frequency, TF over GST control) to 1.05 fold enrichment (6-mer frequency, TF over GST control).

First: CCCACC
Second: GCGGAA
The binding signal of the first is lower: 1.17 fold enrichment (6-mer frequency, TF over GST control) for the first, 1.34 fold enrichment (6-mer frequency, TF over GST control) for the second.

First: TCAATG
Second: ACCGCC
The binding signal of the first is lower: 1.03 fold enrichment (6-mer frequency, TF over GST control) for the first, 1.32 fold enrichment (6-mer frequency, TF over GST control) for the second.

Compared with TCAGCA, GTTTTG is higher in binding signal: 1.02 fold enrichment (6-mer frequency, TF over GST control) for the first, 1.16 fold enrichment (6-mer frequency, TF over GST control) for the second.

First: GTTTCA
Second: ACCCCC
The binding signal of the first is higher: 1.31 fold enrichment (6-mer frequency, TF over GST control) for the first, 1.19 fold enrichment (6-mer frequency, TF over GST control) for the second.

Compared with CGGTTT, CGGAAA is higher in binding signal: 1.44 fold enrichment (6-mer frequency, TF over GST control) for the first, 3.21 fold enrichment (6-mer frequency, TF over GST control) for the second.

First: GTAATG
Second: CCTTGT
The binding signal of the first is lower: 1.03 fold enrichment (6-mer frequency, TF over GST control) for the first, 1.09 fold enrichment (6-mer frequency, TF over GST control) for the second.

Going from TGCAAT to TTGTTG, the binding signal falls from 1.2 fold enrichment (6-mer frequency, TF over GST control) to 1.01 fold enrichment (6-mer frequency, TF over GST control).

Going from ATCACA to GGTGTT, the binding signal falls from 1.11 fold enrichment (6-mer frequency, TF over GST control) to 1 fold enrichment (6-mer frequency, TF over GST control).

Going from GTGTTT to CCAACA, the binding signal falls from 1.09 fold enrichment (6-mer frequency, TF over GST control) to 1.05 fold enrichment (6-mer frequency, TF over GST control).

First: TGTCCA
Second: CTGCAC
The binding signal of the first is lower: 1.11 fold enrichment (6-mer frequency, TF over GST control) for the first, 1.22 fold enrichment (6-mer frequency, TF over GST control) for the second.

With TTGGGC the binding signal was 1.13 fold enrichment (6-mer frequency, TF over GST control).

Molecular target: ETV5 (Homo sapiens, UniProt P41161 1-510)
Assay: as above
Conditions: protein: recombinant; tags: N-terminal GST; dsDNA, one strand shown
Outline: as §1

Sequence of ETV5 (P41161 whole entry): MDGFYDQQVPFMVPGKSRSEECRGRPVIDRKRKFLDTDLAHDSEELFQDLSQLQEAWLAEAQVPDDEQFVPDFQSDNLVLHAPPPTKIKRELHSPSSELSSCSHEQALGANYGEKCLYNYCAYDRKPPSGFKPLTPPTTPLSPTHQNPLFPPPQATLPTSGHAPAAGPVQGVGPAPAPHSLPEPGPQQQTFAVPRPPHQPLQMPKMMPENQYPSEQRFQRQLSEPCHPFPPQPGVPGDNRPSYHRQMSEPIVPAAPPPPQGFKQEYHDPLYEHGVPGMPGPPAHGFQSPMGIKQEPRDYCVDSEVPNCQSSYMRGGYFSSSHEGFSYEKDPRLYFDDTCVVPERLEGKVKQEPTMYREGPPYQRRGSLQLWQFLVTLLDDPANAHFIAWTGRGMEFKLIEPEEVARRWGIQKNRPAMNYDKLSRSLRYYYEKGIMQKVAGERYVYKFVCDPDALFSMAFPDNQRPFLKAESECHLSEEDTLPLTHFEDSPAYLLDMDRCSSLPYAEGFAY

GGTCTA and CACCAT are the same in binding signal: 1.11 fold enrichment (6-mer frequency, TF over GST control) for the first, 1.11 fold enrichment (6-mer frequency, TF over GST control) for the second.

TGACGC and CGCACT are the same in binding signal: 1.28 fold enrichment (6-mer frequency, TF over GST control) for the first, 1.28 fold enrichment (6-mer frequency, TF over GST control) for the second.

Going from TTGGCC to CTATGT, the binding signal falls from 1.12 fold enrichment (6-mer frequency, TF over GST control) to 1.01 fold enrichment (6-mer frequency, TF over GST control).

Compared with GGAAGC, ACCCAC is lower in binding signal: 1.79 fold enrichment (6-mer frequency, TF over GST control) for the first, 1.15 fold enrichment (6-mer frequency, TF over GST control) for the second.

Going from GGCTTG to TGAACC, the binding signal rises from 1.01 fold enrichment (6-mer frequency, TF over GST control) to 1.21 fold enrichment (6-mer frequency, TF over GST control).

Going from CCACAT to AAGTCA, the binding signal rises from 1.17 fold enrichment (6-mer frequency, TF over GST control) to 1.23 fold enrichment (6-mer frequency, TF over GST control).

Going from CGTTAT to CACCCG, the binding signal rises from 1.15 fold enrichment (6-mer frequency, TF over GST control) to 1.21 fold enrichment (6-mer frequency, TF over GST control).

Compared with ACCCGG, ACCGCT is lower in binding signal: 1.89 fold enrichment (6-mer frequency, TF over GST control) for the first, 1.1 fold enrichment (6-mer frequency, TF over GST control) for the second.

First: TGCACG
Second: TGCTGA
The binding signal of the first is higher: 1.14 fold enrichment (6-mer frequency, TF over GST control) for the first, 1.07 fold enrichment (6-mer frequency, TF over GST control) for the second.

Compared with TCATGG, CCCACC is higher in binding signal: 1.09 fold enrichment (6-mer frequency, TF over GST control) for the first, 1.16 fold enrichment (6-mer frequency, TF over GST control) for the second.

Compared with GCGGAA, TCAATG is lower in binding signal: 1.56 fold enrichment (6-mer frequency, TF over GST control) for the first, 1.02 fold enrichment (6-mer frequency, TF over GST control) for the second.

Compared with ACCGCC, TCAGCA is lower in binding signal: 1.23 fold enrichment (6-mer frequency, TF over GST control) for the first, 1.05 fold enrichment (6-mer frequency, TF over GST control) for the second.

First: GTTTTG
Second: GTTTCA
The binding signal of the first is higher: 1.28 fold enrichment (6-mer frequency, TF over GST control) for the first, 1.26 fold enrichment (6-mer frequency, TF over GST control) for the second.

First: ACCCCC
Second: CGGTTT
The binding signal of the first is lower: 1.18 fold enrichment (6-mer frequency, TF over GST control) for the first, 1.21 fold enrichment (6-mer frequency, TF over GST control) for the second.

Going from CGGAAA to GTAATG, the binding signal falls from 2.32 fold enrichment (6-mer frequency, TF over GST control) to 1.09 fold enrichment (6-mer frequency, TF over GST control).

Compared with CCTTGT, TGCAAT is lower in binding signal: 1.32 fold enrichment (6-mer frequency, TF over GST control) for the first, 1.21 fold enrichment (6-mer frequency, TF over GST control) for the second.

Compared with TTGTTG, ATCACA is higher in binding signal: 1.08 fold enrichment (6-mer frequency, TF over GST control) for the first, 1.13 fold enrichment (6-mer frequency, TF over GST control) for the second.

First: GGTGTT
Second: GTGTTT
The binding signal of the first is lower: 1.09 fold enrichment (6-mer frequency, TF over GST control) for the first, 1.14 fold enrichment (6-mer frequency, TF over GST control) for the second.

Going from CCAACA to TGTCCA, the binding signal rises from 1.05 fold enrichment (6-mer frequency, TF over GST control) to 1.15 fold enrichment (6-mer frequency, TF over GST control).

Going from CTGCAC to TTGGGC, the binding signal falls from 1.17 fold enrichment (6-mer frequency, TF over GST control) to 1.12 fold enrichment (6-mer frequency, TF over GST control).

Molecular target: T2, SPIC (Homo sapiens, UniProt Q8N5J4 1-248)
T2 sequence: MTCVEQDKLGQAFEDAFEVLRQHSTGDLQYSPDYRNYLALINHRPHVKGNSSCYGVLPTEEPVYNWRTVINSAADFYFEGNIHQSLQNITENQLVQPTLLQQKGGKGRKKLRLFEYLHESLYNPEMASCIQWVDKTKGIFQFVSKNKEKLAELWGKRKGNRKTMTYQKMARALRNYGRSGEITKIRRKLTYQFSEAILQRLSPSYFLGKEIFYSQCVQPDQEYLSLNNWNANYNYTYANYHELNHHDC
Assay: as above
Conditions: protein: recombinant; tags: N-terminal GST; dsDNA, one strand shown
Outline: as §1

Going from GGTCTA to CACCAT, the binding signal falls from 1.09 fold enrichment (6-mer frequency, TF over GST control) to 1.06 fold enrichment (6-mer frequency, TF over GST control).

First: TGACGC
Second: CGCACT
The binding signal of the first is higher: 1.18 fold enrichment (6-mer frequency, TF over GST control) for the first, 1.04 fold enrichment (6-mer frequency, TF over GST control) for the second.

Compared with TTGGCC, CTATGT is lower in binding signal: 1.06 fold enrichment (6-mer frequency, TF over GST control) for the first, 1.01 fold enrichment (6-mer frequency, TF over GST control) for the second.

Compared with GGAAGC, ACCCAC is lower in binding signal: 1.39 fold enrichment (6-mer frequency, TF over GST control) for the first, 1.23 fold enrichment (6-mer frequency, TF over GST control) for the second.

Compared with GGCTTG, TGAACC is lower in binding signal: 1.12 fold enrichment (6-mer frequency, TF over GST control) for the first, 1.1 fold enrichment (6-mer frequency, TF over GST control) for the second.

First: CCACAT
Second: AAGTCA
The binding signal of the first is higher: 1.29 fold enrichment (6-mer frequency, TF over GST control) for the first, 1.1 fold enrichment (6-mer frequency, TF over GST control) for the second.

Going from CGTTAT to CACCCG, the binding signal falls from 1.23 fold enrichment (6-mer frequency, TF over GST control) to 1.17 fold enrichment (6-mer frequency, TF over GST control).

Compared with ACCCGG, ACCGCT is lower in binding signal: 1.61 fold enrichment (6-mer frequency, TF over GST control) for the first, 1.13 fold enrichment (6-mer frequency, TF over GST control) for the second.

First: TGCACG
Second: TGCTGA
The binding signal of the first is lower: 1.03 fold enrichment (6-mer frequency, TF over GST control) for the first, 1.18 fold enrichment (6-mer frequency, TF over GST control) for the second.

First: TCATGG
Second: CCCACC
The binding signal of the first is lower: 1.16 fold enrichment (6-mer frequency, TF over GST control) for the first, 1.21 fold enrichment (6-mer frequency, TF over GST control) for the second.

First: GCGGAA
Second: TCAATG
The binding signal of the first is higher: 1.5 fold enrichment (6-mer frequency, TF over GST control) for the first, 1.09 fold enrichment (6-mer frequency, TF over GST control) for the second.

Going from ACCGCC to TCAGCA, the binding signal falls from 1.16 fold enrichment (6-mer frequency, TF over GST control) to 1.1 fold enrichment (6-mer frequency, TF over GST control).

First: GTTTTG
Second: GTTTCA
The binding signal of the first is higher: 1.34 fold enrichment (6-mer frequency, TF over GST control) for the first, 1.06 fold enrichment (6-mer frequency, TF over GST control) for the second.

Compared with ACCCCC, CGGTTT is higher in binding signal: 1.12 fold enrichment (6-mer frequency, TF over GST control) for the first, 1.23 fold enrichment (6-mer frequency, TF over GST control) for the second.

Compared with CGGAAA, GTAATG is lower in binding signal: 1.94 fold enrichment (6-mer frequency, TF over GST control) for the first, 1.02 fold enrichment (6-mer frequency, TF over GST control) for the second.

First: CCTTGT
Second: TGCAAT
The binding signal of the first is lower: 1.11 fold enrichment (6-mer frequency, TF over GST control) for the first, 1.14 fold enrichment (6-mer frequency, TF over GST control) for the second.

Compared with TTGTTG, ATCACA is lower in binding signal: 1.19 fold enrichment (6-mer frequency, TF over GST control) for the first, 1.09 fold enrichment (6-mer frequency, TF over GST control) for the second.

Going from GGTGTT to GTGTTT, the binding signal rises from 1.09 fold enrichment (6-mer frequency, TF over GST control) to 1.21 fold enrichment (6-mer frequency, TF over GST control).

Compared with CCAACA, TGTCCA is higher in binding signal: 1.01 fold enrichment (6-mer frequency, TF over GST control) for the first, 1.17 fold enrichment (6-mer frequency, TF over GST control) for the second.

First: CTGCAC
Second: TTGGGC
The binding signal of the first is higher: 1.32 fold enrichment (6-mer frequency, TF over GST control) for the first, 1.07 fold enrichment (6-mer frequency, TF over GST control) for the second.
